This note sets out measurements from a collection of fitness landscapes (doi:10.1016/j.celrep.2020.107928).

In all, about 81,000 sequences were measured (“one-hybrid fitness for binding parS DNA”: median about -0.17, highest 2% from about 0.51 on). The sample as a whole holds a higher share of the highest values than the screen did.

To fix the notation:
B1: Caulobacter ParB omega fusion; a variant is named by its letters at X, in order, B8GW30 (parent)
chain: MESVVVGEPGMSEGRRGLGRGLSALLGEVDAAPAQAPGEQLGGSREAPIEILQRNPDQPRRTFREEDLEDLSNSIREKGVLQPILVRPSPDTAGEYQIVAGERAWRAAQRAGLKTVPIMVRELDDLAVLEIGIIENVQRADLNVLEEALSYKVLMEKFERTQENIAQTIGKSXSHVANXMRLLXLPDEVQSYLVSGELTAXHARAIAAAADPVALAKQIIEGGLSVRETEALARKAPNLSAGKSKGGRPPRVKDTDTQALESDLSSVLGLDVSIDHRGSTGTLTITYATLEQLDDLCNRLTRGI

In this assay the parent is B1. Put plainly: one-hybrid fitness for binding parS DNA (scaled: cognate 1, non-cognate 0); higher = stronger binding. Conditions: with parS DNA site. A digest of the protocol: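 Fitness is the rescaled log change in variant-to-wild-type read ratio, measured by Illumina sequencing of plasmids before and after bacterial one-hybrid selection. The scale puts cognate at 1 and non-cognate at 0. Selection of Caulobacter ParB libraries, four specificity codons randomised, took place in E. coli USO with a HIS3 reporter, site 19 bp from the promoter, over 48 hours at 37°C on M9-minus-histidine with 0.1 mM IPTG and 5 mM 3-AT.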
As to RLYS, the “one-hybrid fitness for binding parS DNA” value is 1.04. Consider RLWS, for which the “one-hybrid fitness for binding parS DNA” value turned out to be 1.03. To RLLN belongs 0.44; to RLLS, 1.05; to RLLH, 0.248.

On to RLGD, for which the “one-hybrid fitness for binding parS DNA” value is ≤ 0.2. As to YVWS, the “one-hybrid fitness for binding parS DNA” value was ≤ 0.2.

In the case of YNKG, the “one-hybrid fitness for binding parS DNA” value is ≤ 0.2. Regarding RRYE, the “one-hybrid fitness for binding parS DNA” value is ≤ 0.2. For YFLW, the “one-hybrid fitness for binding parS DNA” value was ≤ 0.2. The value for GWSG was ≤ 0.2; that for SAAF was ≤ 0.2. Consider VKNG, for which the “one-hybrid fitness for binding parS DNA” value was ≤ 0.2. To AELV belongs ≤ 0.2; to GLPW, ≤ 0.2; to PMAN, ≤ 0.2.

As for YMPP, the “one-hybrid fitness for binding parS DNA” value is ≤ 0.2. To KVPK belongs ≤ 0.2; to RLDH, ≤ 0.2.

For the variant RLDN, the “one-hybrid fitness for binding parS DNA” value is 0.416.

As for RLDS, the “one-hybrid fitness for binding parS DNA” value came to 1.01.

As for QGEI, the “one-hybrid fitness for binding parS DNA” value was ≤ 0.2. The value for TFSF was ≤ 0.2; that for YFFS was ≤ 0.2; that for RGCD was ≤ 0.2.

Take RGGS: the “one-hybrid fitness for binding parS DNA” value came out at 0.733. To RGWN belongs ≤ 0.2; to RGWD, ≤ 0.2. Consider RGCN, for which the “one-hybrid fitness for binding parS DNA” value was ≤ 0.2.

In the case of RGWS, the “one-hybrid fitness for binding parS DNA” value is 0.573. To RGCT belongs 0.51; to RGGN, ≤ 0.2.

As to RGGP, the “one-hybrid fitness for binding parS DNA” value was ≤ 0.2.

For RGCS, the “one-hybrid fitness for binding parS DNA” value turned out to be 0.595. Take RGCQ: the “one-hybrid fitness for binding parS DNA” value was ≤ 0.2. SEDR: the “one-hybrid fitness for binding parS DNA” value is ≤ 0.2.

As for YADT, the “one-hybrid fitness for binding parS DNA” value is ≤ 0.2.

For KCCV, the “one-hybrid fitness for binding parS DNA” value was ≤ 0.2. For VDHL, the “one-hybrid fitness for binding parS DNA” value was ≤ 0.2. To DLCC belongs ≤ 0.2.

Regarding SLAM, the “one-hybrid fitness for binding parS DNA” value was ≤ 0.2. The value for NYMG was ≤ 0.2; that for RGSD was ≤ 0.2; that for RGIH was ≤ 0.2. As for RGQT, the “one-hybrid fitness for binding parS DNA” value was determined as 0.58.

RGHF: the “one-hybrid fitness for binding parS DNA” value is ≤ 0.2. Turning to RGSS, the “one-hybrid fitness for binding parS DNA” value amounted to 0.849.

As to RGHT, the “one-hybrid fitness for binding parS DNA” value was found to be 0.519. RGSN: the “one-hybrid fitness for binding parS DNA” value worked out at 0.218. To RGIS belongs 0.524. To RGIN belongs ≤ 0.2. TPNI: the “one-hybrid fitness for binding parS DNA” value is ≤ 0.2. To SATH belongs ≤ 0.2.

For the variant HPWF, the “one-hybrid fitness for binding parS DNA” value was ≤ 0.2. For the variant TRNA, the “one-hybrid fitness for binding parS DNA” value is ≤ 0.2. The value for QQAP was ≤ 0.2; that for AFMD was ≤ 0.2. As to PRPT, the “one-hybrid fitness for binding parS DNA” value is ≤ 0.2. As to LTYS, the “one-hybrid fitness for binding parS DNA” value was ≤ 0.2. The value for WIST was ≤ 0.2; that for RGRT was 0.676. Consider RGQS, for which the “one-hybrid fitness for binding parS DNA” value turned out to be 0.803.

For the variant RGST, the “one-hybrid fitness for binding parS DNA” value was 0.601.

Consider RGQN, for which the “one-hybrid fitness for binding parS DNA” value came out at 0.249. The value for RGNT was 0.609; that for RGNF was ≤ 0.2.

For RGYT, the “one-hybrid fitness for binding parS DNA” value amounted to 0.475. To RGSY belongs 0.226; to RGQD, ≤ 0.2. RGPT: the “one-hybrid fitness for binding parS DNA” value was ≤ 0.2. For the variant RGDT, the “one-hybrid fitness for binding parS DNA” value is 0.371. For the variant LTFV, the “one-hybrid fitness for binding parS DNA” value is ≤ 0.2. The value for QTHV was ≤ 0.2; that for HQLT was ≤ 0.2; that for QKHC was ≤ 0.2.

As for SLYD, the “one-hybrid fitness for binding parS DNA” value was ≤ 0.2. As for GLTA, the “one-hybrid fitness for binding parS DNA” value was ≤ 0.2. Turning to CINY, the “one-hybrid fitness for binding parS DNA” value was ≤ 0.2.

Take YKSG: the “one-hybrid fitness for binding parS DNA” value is ≤ 0.2.

For the variant PKIS, the “one-hybrid fitness for binding parS DNA” value was ≤ 0.2. Turning to EFPF, the “one-hybrid fitness for binding parS DNA” value is ≤ 0.2. Turning to DVWS, the “one-hybrid fitness for binding parS DNA” value is ≤ 0.2. To NFYC belongs ≤ 0.2; to DMTG, ≤ 0.2. On to RGFT, for which the “one-hybrid fitness for binding parS DNA” value was determined as 0.455. To RGPS belongs 0.336. Take RGYS: the “one-hybrid fitness for binding parS DNA” value turned out to be 0.586. RGHH: the “one-hybrid fitness for binding parS DNA” value was ≤ 0.2. With RGRP, the “one-hybrid fitness for binding parS DNA” value was ≤ 0.2. The value for RGYD was ≤ 0.2; that for RGHS was 0.73; that for RGRD was ≤ 0.2. In the case of RGHD, the “one-hybrid fitness for binding parS DNA” value was ≤ 0.2. The value for RGAP was ≤ 0.2; that for RGAT was 0.524. To RGRS belongs 0.932.

For the variant NMTN, the “one-hybrid fitness for binding parS DNA” value is ≤ 0.2.

Take HQTD: the “one-hybrid fitness for binding parS DNA” value was ≤ 0.2. To CKKK belongs ≤ 0.2. For SMHA, the “one-hybrid fitness for binding parS DNA” value was ≤ 0.2. On to LLCV, for which the “one-hybrid fitness for binding parS DNA” value is ≤ 0.2.

On to RNEW, for which the “one-hybrid fitness for binding parS DNA” value was ≤ 0.2. To RGLN belongs ≤ 0.2; to RGLS, 0.65.

As to RGLD, the “one-hybrid fitness for binding parS DNA” value is ≤ 0.2. As for GMLK, the “one-hybrid fitness for binding parS DNA” value was ≤ 0.2. To TTDG belongs ≤ 0.2; to RVPN, ≤ 0.2; to RVPC, 0.637. The value for RVIH was ≤ 0.2. To RVIC belongs 0.846; to RVIN, 0.334. Take RVPH: the “one-hybrid fitness for binding parS DNA” value was ≤ 0.2. The value for HYPN was ≤ 0.2; that for ITNM was ≤ 0.2; that for RPKT was ≤ 0.2. Take RCKT: the “one-hybrid fitness for binding parS DNA” value was found to be 0.748. As to RSKT, the “one-hybrid fitness for binding parS DNA” value was 0.796. Consider RDKT, for which the “one-hybrid fitness for binding parS DNA” value is ≤ 0.2. The value for RSKK was ≤ 0.2; that for REKT was 0.369. To PRHS belongs ≤ 0.2; to MIYR, ≤ 0.2; to VPKS, ≤ 0.2. The value for TLQM was ≤ 0.2; that for RRMA was 0.809; that for DTMA was ≤ 0.2. Consider NTMA, for which the “one-hybrid fitness for binding parS DNA” value was ≤ 0.2.

In the case of RFMA, the “one-hybrid fitness for binding parS DNA” value turned out to be 0.504.

In the case of RYMA, the “one-hybrid fitness for binding parS DNA” value amounted to 0.553. Turning to SYMA, the “one-hybrid fitness for binding parS DNA” value is ≤ 0.2.

In the case of DRMA, the “one-hybrid fitness for binding parS DNA” value was ≤ 0.2.

For AYMA, the “one-hybrid fitness for binding parS DNA” value is ≤ 0.2.

As for RTMA, the “one-hybrid fitness for binding parS DNA” value is 0.582. To RWMA belongs 0.287. In the case of RSMA, the “one-hybrid fitness for binding parS DNA” value was 0.576. To NRMA belongs ≤ 0.2; to NGLP, ≤ 0.2; to DLGV, ≤ 0.2.

For QGYV, the “one-hybrid fitness for binding parS DNA” value is ≤ 0.2. Turning to HVLF, the “one-hybrid fitness for binding parS DNA” value is ≤ 0.2. Regarding IQVR, the “one-hybrid fitness for binding parS DNA” value is ≤ 0.2. The value for RYHV was ≤ 0.2.

WPYE: the “one-hybrid fitness for binding parS DNA” value was ≤ 0.2. Take RRPL: the “one-hybrid fitness for binding parS DNA” value is ≤ 0.2. In the case of ALDW, the “one-hybrid fitness for binding parS DNA” value is ≤ 0.2. On to VVHY, for which the “one-hybrid fitness for binding parS DNA” value is ≤ 0.2.

On to RKMA, for which the “one-hybrid fitness for binding parS DNA” value was determined as 0.54. To RGMA belongs 0.283; to RAMA, 0.565; to RDMA, ≤ 0.2. Consider RIMA, for which the “one-hybrid fitness for binding parS DNA” value was found to be 0.6. To RMMA belongs 0.643.
